Test results as given in PubChem BioAssay AID1730 (National Center for Advancing Translational Sciences (NCATS), 2009).
Records with an inconclusive call do not appear. The source made the active and inactive calls. The call rests on the fitted dose curve; in most records, active means well fitted inhibition curve with a large enough effect; inconclusive means small, poorly fitted or top-dose-only effect; inactive means no such curve, though single readings can be large or run the other way.

Experiment: Counterscreen Assay for Inhibitors of the ERK Signaling Pathway using a Homogeneous Screening Assay
Source text: qHTS Assay for Inhibitors of the ERK Signaling Pathway using a Homogeneous Screening Assay
NIH Chemical Genomics Center [NCGC]
NIH Molecular Libraries Screening Centers Network [MLSCN]
Assay Submitter (PI): Dr. Wei Zheng, NCGC/NIH
The Ras/extracellular-signal-regulated kinase (ERK) mitogen activated protein (MAP) kinase signaling pathway (ERK1/2 cascade) plays is a key role in transmitting signals from the cell surface to the nucleus (Nishida and Gotoh 1993; Chang and Karin, 2001). The cascade is initiated by the small G-protein Ras, which recruits Raf […], where activation occurs. Alternatively, this pathway can be activated by elevating intracellular cAMP.
Activation of the ERK pathway is essential in increased cell division and cell survival. Sustained and constitutive activation of the ERK pathway, however, has been linked to uncontrolled cell proliferation, increased cell survival, and tumor progression. Thus, the ERK has been as an attractive target for cancer chemotherapy in the past few years (Sebolt-Leopold and Herrera, 2004). […]
Biotinylated rabbit IgG was used to perform a counter-screen in the context of an AlphaScreen assay kit provided by PerkinElmer. […] AC50 values were determined from concentration-response data modeled with the standard Hill equation. […]
(10) Detect the assay plate in an EnVision plate reader (PerkinElmer) using the AlphaScreen detection mode. […]

SMILES | outcome
O=C1NC(=O)C(=Cc2ccccc2Oc2ccc(F)cc2)C(=O)N1 | inactive
CCN1C(=O)NC(=O)/C(=C/c2cc(C)n(-c3sc(C)c(C)c3C#N)c2C)C1=O | inactive
